Inconclusive results are not listed. A call without a number means that no potency is given here. Activity calls are given as the source filed them. The call rests on the fitted dose curve; in most records, active means well fitted curve in the direction sought with a large enough effect; inconclusive means small, poorly fitted or top-dose-only effect, or another doubt; inactive means no such curve, though single readings can be large; an effect the other way counts as inactive or inconclusive.
How the values were obtained:
[1] = biological target: Guanine nucleotide-binding protein G(i) subunit alpha-1 (Homo sapiens) (UniProt P63096); experiment: qHTS Assay for Inhibitors of RGS12 GoLoco Motif Activity (Green Fluorophore) (AID 879); further: potency means the concentration at half of the fitted maximal effect
Sequence of Guanine nucleotide-binding protein G(i) subunit alpha-1 (Homo sapiens) (P63096 whole entry, looked up): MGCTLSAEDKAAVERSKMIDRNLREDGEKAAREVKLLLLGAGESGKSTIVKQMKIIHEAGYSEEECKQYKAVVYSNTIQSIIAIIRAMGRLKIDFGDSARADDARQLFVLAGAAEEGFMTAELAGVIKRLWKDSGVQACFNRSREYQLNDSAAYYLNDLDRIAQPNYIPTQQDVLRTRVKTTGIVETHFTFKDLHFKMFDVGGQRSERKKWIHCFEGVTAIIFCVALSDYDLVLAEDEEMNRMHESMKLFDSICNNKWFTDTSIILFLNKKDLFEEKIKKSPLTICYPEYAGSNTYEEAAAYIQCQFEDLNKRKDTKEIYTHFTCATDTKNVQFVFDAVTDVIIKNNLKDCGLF
Method in brief: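 A drop in FITC polarization marked displacement of the FITC-tagged RGS12 GoLoco peptide (10 nM) from Gαi1 (50 nM). Compounds were incubated 10 min at room temperature in Tris pH 7.5 buffer containing 150 mM NaCl, 0.1 mM GDP and 0.05% NP40; unlabeled peptide titration served as control.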

[2] = biological target: Cytochrome P450 3A4 (Homo sapiens) (UniProt P08684); experiment: qHTS Assay for Activators of Cytochrome P450 3A4 (AID 885); further: nearly all actives have a fitted effect of over 65% in size
Sequence of Cytochrome P450 3A4 (Homo sapiens) (P08684 whole entry, looked up): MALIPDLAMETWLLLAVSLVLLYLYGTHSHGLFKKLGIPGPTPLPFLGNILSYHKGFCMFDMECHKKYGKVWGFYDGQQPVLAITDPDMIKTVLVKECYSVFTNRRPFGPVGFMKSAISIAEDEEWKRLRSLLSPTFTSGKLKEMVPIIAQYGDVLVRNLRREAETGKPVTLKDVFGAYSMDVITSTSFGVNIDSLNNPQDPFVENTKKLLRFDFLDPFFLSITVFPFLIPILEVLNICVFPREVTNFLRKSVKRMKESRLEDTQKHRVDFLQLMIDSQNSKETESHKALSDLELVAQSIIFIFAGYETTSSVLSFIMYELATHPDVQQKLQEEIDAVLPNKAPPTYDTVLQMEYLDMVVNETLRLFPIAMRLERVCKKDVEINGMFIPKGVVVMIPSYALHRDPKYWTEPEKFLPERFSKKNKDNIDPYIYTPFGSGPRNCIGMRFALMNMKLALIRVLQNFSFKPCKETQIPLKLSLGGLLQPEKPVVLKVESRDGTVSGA
Method in brief: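 Human CYP3A4 dealkylates Luciferin-PPXE to luciferin, which luciferase detection converts to light. Substrate was at its KM (25uM), buffer 200mM KPO4, reaction 60 min at RT.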

[3] = biological target: Cytochrome P450 2D6 (Homo sapiens) (UniProt P10635); experiment: qHTS Assay for Inhibitors and Substrates of Cytochrome P450 2D6 (AID 891);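 further: luciferin methyl ether substrate demethylated by CYP2D6 with NADPH regeneration; nearly all actives have a fitted effect of over 60% in size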
Sequence of Cytochrome P450 2D6 (Homo sapiens) (P10635 whole entry, looked up): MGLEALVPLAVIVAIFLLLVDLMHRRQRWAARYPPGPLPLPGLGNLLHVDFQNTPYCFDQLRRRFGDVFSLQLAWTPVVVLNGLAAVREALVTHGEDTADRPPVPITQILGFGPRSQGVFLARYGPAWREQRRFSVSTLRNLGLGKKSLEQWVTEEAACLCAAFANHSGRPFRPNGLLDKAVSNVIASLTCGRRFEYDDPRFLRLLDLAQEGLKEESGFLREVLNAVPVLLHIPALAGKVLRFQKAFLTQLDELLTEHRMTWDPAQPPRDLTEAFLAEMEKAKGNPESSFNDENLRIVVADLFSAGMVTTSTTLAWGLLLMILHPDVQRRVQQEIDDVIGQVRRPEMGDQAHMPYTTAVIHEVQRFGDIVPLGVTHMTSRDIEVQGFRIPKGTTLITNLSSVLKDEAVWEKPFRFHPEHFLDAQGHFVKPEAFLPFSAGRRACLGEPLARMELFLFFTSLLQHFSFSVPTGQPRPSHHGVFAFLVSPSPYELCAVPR
Method in brief: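 Luminescent read-out of luciferin formed by 5 nM human CYP2D6 demethylating 30 uM Luciferin-ME EGE (Km level) over 60 min at room temperature after NADPH regeneration addition. Data normalized to full inhibition by 1.43 uM quinidine.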

[4] = biological target: Cytochrome P450 3A4 (Homo sapiens) (UniProt P08684); experiment: qHTS Assay for Inhibitors and Substrates of Cytochrome P450 3A4 (AID 884); further: series mostly up to about 57 µM; nearly all actives have a fitted effect of over 50% in size
Method in brief: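 Luminescent readout of luciferin produced by CYP3A4 (20 nM) dealkylation of Luciferin-PPXE, 25 uM (its KM). NADPH-driven reaction ran 60 min at RT after 10 min compound preincubation; data scaled to 57 uM ketoconazole as 100% inhibition.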

Row | SMILES | Potency [1] | Potency [2] | Potency [3] | Potency [4]
1 | CNCCNS(=O)(=O)c1cccc2cnccc12 | inactive | inactive |  | 
2 | COCc1nc2c([nH]1)c(=O)n(C)c(=O)n2CC(C)C | inactive | inactive | inactive | 
3 | S=C(S)N1CCCC1 | inactive | inactive |  | 
4 | O=c1onc2n1-c1cc(Br)ccc1OC2 | inactive | inactive |  | 
5 | Cc1cccc(C(=O)NCN2CCN(c3ccccc3C#N)CC2)c1 | inactive | inactive |  | 
6 | CCN(CC)CCCCCCCCOC(=O)c1cc(OC)c(OC)c(OC)c1 | inactive | inactive |  | 
7 | O=C(O)c1cc2cc(F)ccc2[nH]1 | inactive |  | inactive | inactive
8 | COc1cc(/C=C(\C#N)C(=O)c2ccc(O)c(O)c2)cc(I)c1O | inactive | inactive |  | 
9 | O=C(N[C@@H](Cc1ccccc1)C(=O)CCl)OCc1ccccc1 | inactive | inactive |  | 
10 | CN1CCN(c2nc3cc(C(F)(F)F)ccc3n3cccc23)CC1 | inactive | inactive |  | 
11 | NC(=Nc1ccccc1)NC(=O)c1nc(Cl)c(N)nc1N | inactive | inactive |  | 
12 | Nc1ccc2c3c(cccc13)C(=O)NC2=O | 0.794 µM (active) | inactive |  | 
13 | Cc1nc2c(OCc3ccccc3)cccn2c1CC#N | inactive | inactive |  | 
14 | Nc1ccc(N2C(=O)c3ccccc3C2=O)c(Cl)c1 | inactive | inactive |  | 
15 | CCCn1c(=O)c2c(ncn2C)n(CCC)c1=O | inactive | inactive |  | 
16 | O=c1[nH]c2cc(Cl)ccc2c(O)c1-c1ccc(Oc2ccccc2)cc1 | inactive | inactive |  | 
17 | O=[N+]([O-])c1cccc2c(Br)[nH]nc12 | inactive | inactive |  | 
18 | c1ccc2nc(C3=NCCN3)ccc2c1 | inactive | inactive |  | 
19 | Clc1nccc2c1ccc1ccccc12 | inactive | inactive |  | 
20 | COc1cc2c(CCNC(C)=O)c[nH]c2cc1O | inactive | inactive |  | 
